The values that follow come from PubChem BioAssay (Tox21).

Experiment [1] is described as follows: Nuclear factor erythroid 2-related factor 2/antioxidant responsive element (Nrf2/ARE) small molecule agonists: qHTS cell viability counter screen in human keratinocytes (AID 1919968; active means well fitted curve in the direction sought with a large enough effect in the repeat runs; an effect the other way counts as inactive or inconclusive; further: nearly all actives have a fitted effect of over 55% in size). In outline: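 CellTiter-Fluor fluorescence, read 1 h after reagent, gave viability in the same wells as the ARE-luciferase assay. KeratinoSens cells (1,500/well) had 23 h compound exposure at 37 C/5% CO2 following 5 h plating.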
On the technique in general: qHTS replaces the single test concentration by a dilution series.

Experiment [2] is described as follows: Nuclear factor erythroid 2-related factor 2/antioxidant responsive element (Nrf2/ARE) small molecule agonists: luciferase reporter gene qHTS assay in human keratinocytes (AID 1919969). Further: nearly all actives have a fitted effect of over 35% in size.
Experiment [3] deals with Gonadotropin-releasing hormone receptor (Homo sapiens) (UniProt P30968). The experiment is described as follows: Human gonadotropin-releasing hormone receptor (GnRHR) small molecule agonists, calcium flux assay in GnRHR-HEK293 cells (AID 1920063). Further: nearly all actives have a fitted effect of over 35% in size. The method, boiled down: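 Agonist mode: compounds at 15 concentrations, in triplicate, went onto calcium dye-loaded GnRHR-HEK293 cells. Intracellular calcium was then followed as 480/540 nm fluorescence at 1 s intervals over 3 min.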
Sequence of Gonadotropin-releasing hormone receptor (Homo sapiens) (P30968 whole entry, looked up): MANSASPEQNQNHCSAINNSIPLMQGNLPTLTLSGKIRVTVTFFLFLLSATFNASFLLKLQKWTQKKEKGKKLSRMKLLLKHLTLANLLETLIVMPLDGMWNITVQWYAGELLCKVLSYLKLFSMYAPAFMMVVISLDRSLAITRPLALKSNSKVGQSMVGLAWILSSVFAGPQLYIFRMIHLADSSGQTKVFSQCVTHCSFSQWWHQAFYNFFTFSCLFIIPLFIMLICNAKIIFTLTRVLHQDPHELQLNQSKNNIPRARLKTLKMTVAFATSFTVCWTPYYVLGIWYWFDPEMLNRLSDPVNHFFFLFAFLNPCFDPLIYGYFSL
On the technique in general: A change in cytosolic calcium serves as a functional read-out for many receptors and channels.

Experiment [4] concerns the target KiSS-1 receptor (Homo sapiens) (UniProt Q969F8). The experiment in a line: Human kisspeptin (KISS1R) small molecule agonists, calcium flux assay in KISS1R-HEK293 cells (AID 1920064; active means well fitted curve in the direction sought with a large enough effect in the repeat runs; an effect the other way counts as inactive or inconclusive). The method, boiled down:
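Agonist mode: intracellular calcium rise tracked at 1 s intervals over 3 min (480/540 nm) immediately after compound addition to dye-loaded KISS1R-HEK293 stable cells. Each compound tested at 15 concentrations in triplicate.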

Experiment [5] can be described thus: G protein-coupled receptor (GPCR) small molecule agonists, calcium flux assay: HEK293 wild type cell line counter screen (AID 1920065). The method, boiled down:
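Calcium flux counter screen: compound added in agonist mode at 15 concentrations in triplicate to dye-loaded parental HEK293 cells. Fluorescence (480/540) read kinetically for 3 min; ATP served as positive control.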

Experiment [6] can be described thus: p53 small molecule agonists, cell-based qHTS assay with rat liver microsomes (AID 1963578). The method, boiled down: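 Quantitative HTS of the Tox21 10K library: p53RE-bla cells, rat liver microsomes plus NADPH at 0.5 mg/mL final each, 16 h at 37 C, beta-lactamase fluorescence detection.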
A short description of experiment [7]: p53 small molecule agonists, cell-based qHTS assay with human liver microsomes: qHTS cell viability counter screen (AID 1963579). Further: nearly all actives have a fitted effect of over 45% in size. In outline:
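Viability of p53RE-bla cells is measured as CellTiter-Glo luminescence following a 16 h, 37 C incubation with compound, liver microsomes from human donors and NADPH.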

Experiment [8] is described as follows: p53 small molecule agonists, cell-based qHTS assay: qHTS cell viability counter screen (AID 1963581). Further: nearly all actives have a fitted effect of over 45% in size. In outline: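 Counter screen read by CellTiter-Glo luminescence (ATP content, 30 min at room temperature), run in the same wells as the beta-lactamase reporter read. HCT-116 p53RE-bla cells saw compounds for 16 h at 37 C.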
The target in experiment [9] is 5-hydroxytryptamine receptor 2A (Homo sapiens) (UniProt P28223). The experiment is described as follows: 5-hydroxytryptamine receptor 2A (HTR2A) small molecule antagonists, cell-based qHTS assay (AID 1963586). Further: nearly all actives have a fitted effect of over 45% in size. Further: potency means the concentration at half of the fitted maximal effect. The method, boiled down: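 CHO cells stably expressing human HTR2A were plated for 18 h at 37 C, then loaded with calcium dye for 1 h. Compounds were preincubated 5 min at room temperature before DOI (4 nM solution) was added. Kinetic fluorescence was read for 3 min.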
Sequence of 5-hydroxytryptamine receptor 2A (Homo sapiens) (P28223 whole entry, looked up): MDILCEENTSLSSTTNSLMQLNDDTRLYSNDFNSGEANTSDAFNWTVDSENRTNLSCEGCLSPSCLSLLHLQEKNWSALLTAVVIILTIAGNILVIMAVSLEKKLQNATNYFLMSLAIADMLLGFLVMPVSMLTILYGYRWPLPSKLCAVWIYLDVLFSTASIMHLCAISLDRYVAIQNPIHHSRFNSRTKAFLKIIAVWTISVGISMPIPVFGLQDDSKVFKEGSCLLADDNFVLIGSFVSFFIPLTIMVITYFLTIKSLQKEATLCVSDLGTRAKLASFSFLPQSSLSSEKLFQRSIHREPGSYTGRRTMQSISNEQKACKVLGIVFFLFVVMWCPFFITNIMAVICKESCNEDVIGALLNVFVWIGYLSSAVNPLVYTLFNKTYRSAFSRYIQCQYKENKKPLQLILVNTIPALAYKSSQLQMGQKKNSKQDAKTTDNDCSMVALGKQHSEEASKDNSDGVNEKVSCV

For experiment [10] the target is unchanged. The experiment in a line: 5-hydroxytryptamine receptor 2A (HTR2A) small molecule agonists, cell-based qHTS assay (AID 1963587). Further: nearly all actives have a fitted effect of over 30% in size. The method, boiled down: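 CHO cells stably expressing human HTR2A, plated 18 h, loaded with calcium dye 1 h at 37 C. Agonist mode: compounds added and intracellular calcium fluorescence recorded kinetically for 2 min at 1 sec intervals.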

The target of experiment [11] is Muscarinic acetylcholine receptor M1 (Homo sapiens) (UniProt P11229). The experiment in a line: Cholinergic receptor muscarinic 1 (CHRM1) small molecule antagonists, cell-based qHTS assay (AID 1963588). Further: nearly all actives have a fitted effect of over 40% in size. Further: potency means the concentration at half of the fitted maximal effect. In outline:
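Compounds were tested at 15 concentrations in three independent runs. Dye-loaded CHRM1-CHO cells were exposed 5 min at room temperature before stimulation by acetylcholine added at 50nM. Intracellular calcium was read kinetically on FDSS for 3 min.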

In experiment [12] the target is Beta-2 adrenergic receptor (Homo sapiens) (UniProt P07550). The experiment is described as follows: Adrenergic beta2 receptor (ADRB2) small molecule antagonists, cell-based qHTS assay (AID 1963592). Further: series mostly up to about 92 µM; nearly all actives have a fitted effect of over 50% in size. The method, boiled down: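 Assay format: CHO-ADRB2 cells, 18-20hr seeding at 37C/5% CO2, then compound plus 1nM isoproterenol agonist mix for 0.5hr RT. Homogeneous time-resolved fluorescence cAMP detection after 1hr, expressed as 665/615 nm ratio.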
Sequence of Beta-2 adrenergic receptor (Homo sapiens) (P07550 whole entry, looked up): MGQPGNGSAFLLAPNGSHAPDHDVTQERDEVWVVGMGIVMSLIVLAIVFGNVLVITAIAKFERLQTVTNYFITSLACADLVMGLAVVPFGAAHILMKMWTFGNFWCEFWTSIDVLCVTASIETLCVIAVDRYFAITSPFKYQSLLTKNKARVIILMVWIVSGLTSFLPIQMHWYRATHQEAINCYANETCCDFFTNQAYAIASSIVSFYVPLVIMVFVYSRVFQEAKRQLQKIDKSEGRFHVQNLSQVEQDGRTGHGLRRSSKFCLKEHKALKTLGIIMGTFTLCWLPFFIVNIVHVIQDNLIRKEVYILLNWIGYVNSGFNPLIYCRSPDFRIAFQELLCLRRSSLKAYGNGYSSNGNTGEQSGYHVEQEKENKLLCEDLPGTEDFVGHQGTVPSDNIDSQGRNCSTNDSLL

For experiment [13] the target is unchanged. The experiment in a line: Adrenergic beta2 receptor (ADRB2) small molecule agonists, cell-based qHTS assay (AID 1963593).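 Further: CHO cells stably overexpressing human ADRB2.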 The method, boiled down:
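CHO cells stably over-expressing ADRB2 were plated overnight at 37C, then dosed with compounds plus a stimulation mix containing 100uM IBMX and 25uM Ro-20-1724 for 0.5hr at room temperature. cAMP was measured by HTRF competition, 1hr.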

Experiment [14] concerns the target D(2) dopamine receptor (Homo sapiens) (UniProt P14416). The experiment is described as follows: Dopamine D2 receptor (DRD2) small molecule agonists, cell-based qHTS assay (AID 1963594). Further: nearly all actives have a fitted effect of over 35% in size. In outline: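 HEK293 cells stably expressing human DRD2, pre-treated with PDE inhibitor Ro20-1724 (0.1 mM final) and compound 10 min at room temperature, then stimulated with NKH477 (200nM […]) for 30 min. cAMP read by HTRF (665/620 nm).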

Experiment [15] has the same target. The experiment in a line: Dopamine D2 receptor (DRD2) small molecule antagonists, cell-based qHTS assay (AID 1963595; active means well fitted inhibition curve with a large enough effect in the signal ratio in the repeat runs, with a control signal flat; the % refers to the signal ratio; further: potency means the concentration at half of the fitted maximal effect). In outline:
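In this cell-based antagonist screen, compounds act for 10 min at room temperature before a 30 min challenge with 12 nM quinpirole and 200 nM NKH477. cAMP is quantified by HTRF competition in DRD2-HEK293 cells containing 0.1 mM Ro20-1724.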

A short description of experiment [16]: p53 small molecule agonists, cell-based qHTS assay with rat liver microsomes: qHTS cell viability counter screen (AID 1963580). Further: nearly all actives have a fitted effect of over 45% in size. The method, boiled down:
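Cytotoxicity counter screen: intracellular ATP measured by CellTiter-Glo luminescence in the same wells as the beta-lactamase reporter read, on HCT-116 p53RE-bla cells exposed 16 h at 37 C to compounds with rat liver microsomes and NADPH, each 0.5 mg/mL final.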

The nature of experiment [17]: p53 small molecule agonists, cell-based qHTS assay (AID 1963582; active means well fitted activation curve with a large enough effect in the signal ratio in the repeat runs, not every such curve was filed as active; the % refers to the signal ratio). The method, boiled down:
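Read-out is beta-lactamase FRET fluorescence after 2 h at room temperature with LiveBLAzer B/G substrate. p53 response element-bla cells were treated 16 h at 37 C with compounds in DMSO, added 5 h after seeding.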

Experiment [18] has as its target Muscarinic acetylcholine receptor M1 (Homo sapiens) (UniProt P11229). The experiment in a line: Cholinergic receptor muscarinic 1 (CHRM1) small molecule agonists, cell-based qHTS assay (AID 1963589). Further: nearly all actives have a fitted effect of over 35% in size. In outline: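 Agonist-mode calcium-flux screen: compounds at 15 concentrations, three independent runs, were pin-transferred onto dye-loaded human CHRM1-CHO cells. Fluorescence was then recorded kinetically every second over minutes.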

The nature of experiment [19]: cAMP Responsive Elements (CRE) small molecule agonists, cell-based qHTS assay (AID 1963590). In outline: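 Agonist mode: compound added to CRE-bla HEK 293T cells (2,000/well, 18 h after plating) for 3 h at 37 C/5% CO2. Reporter activity detected via FRET beta-lactamase substrate, 2 h room-temperature loading.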
Experiment [20] in a line: cAMP Responsive Elements (CRE) small molecule antagonists, cell-based qHTS assay (AID 1963591; active means well fitted inhibition curve with a large enough effect in the signal ratio in the repeat runs, not every such curve was filed as active; the % refers to the signal ratio). The method, boiled down:
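Antagonist mode: compounds are added alongside the adenylyl cyclase activator NKH477 (0.25 uM final) to CRE-bla HEK293T cells for 3 h. LiveBLAzer FRET substrate, 2 h at room temperature, reports bla expression.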

A number with no mark means an inactive call. Records with an inconclusive call do not appear. Active and inactive are the calls of the source. Unless noted, the call rests on the fitted dose curve.

Sequence of Muscarinic acetylcholine receptor M1 (Homo sapiens) (P11229 whole entry, looked up): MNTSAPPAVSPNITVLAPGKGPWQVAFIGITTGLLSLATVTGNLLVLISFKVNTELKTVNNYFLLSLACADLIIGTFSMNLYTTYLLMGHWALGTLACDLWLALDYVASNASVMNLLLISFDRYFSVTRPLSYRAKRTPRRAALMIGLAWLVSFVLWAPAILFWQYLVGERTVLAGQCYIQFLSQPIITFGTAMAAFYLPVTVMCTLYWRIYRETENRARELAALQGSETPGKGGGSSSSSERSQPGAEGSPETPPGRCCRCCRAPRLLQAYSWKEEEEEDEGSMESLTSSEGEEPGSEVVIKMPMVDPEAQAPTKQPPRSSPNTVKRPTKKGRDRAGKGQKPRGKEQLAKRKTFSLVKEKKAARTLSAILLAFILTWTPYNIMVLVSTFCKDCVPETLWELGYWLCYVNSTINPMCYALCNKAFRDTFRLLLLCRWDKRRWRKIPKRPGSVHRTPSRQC
Sequence of D(2) dopamine receptor (Homo sapiens) (P14416 whole entry, looked up): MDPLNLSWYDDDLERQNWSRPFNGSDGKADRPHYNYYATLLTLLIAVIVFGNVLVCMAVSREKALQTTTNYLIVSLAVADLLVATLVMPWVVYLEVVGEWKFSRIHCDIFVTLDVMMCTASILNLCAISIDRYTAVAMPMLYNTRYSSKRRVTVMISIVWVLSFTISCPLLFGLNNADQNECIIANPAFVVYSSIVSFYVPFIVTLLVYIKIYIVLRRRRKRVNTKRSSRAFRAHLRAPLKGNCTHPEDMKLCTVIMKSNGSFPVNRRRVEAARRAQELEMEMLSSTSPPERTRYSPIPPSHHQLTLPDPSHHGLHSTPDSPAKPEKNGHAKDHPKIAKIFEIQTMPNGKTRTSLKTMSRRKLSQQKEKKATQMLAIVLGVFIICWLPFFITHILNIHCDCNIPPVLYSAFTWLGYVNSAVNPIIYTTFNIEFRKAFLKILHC
Sequence of KiSS-1 receptor (Homo sapiens) (Q969F8 whole entry, looked up): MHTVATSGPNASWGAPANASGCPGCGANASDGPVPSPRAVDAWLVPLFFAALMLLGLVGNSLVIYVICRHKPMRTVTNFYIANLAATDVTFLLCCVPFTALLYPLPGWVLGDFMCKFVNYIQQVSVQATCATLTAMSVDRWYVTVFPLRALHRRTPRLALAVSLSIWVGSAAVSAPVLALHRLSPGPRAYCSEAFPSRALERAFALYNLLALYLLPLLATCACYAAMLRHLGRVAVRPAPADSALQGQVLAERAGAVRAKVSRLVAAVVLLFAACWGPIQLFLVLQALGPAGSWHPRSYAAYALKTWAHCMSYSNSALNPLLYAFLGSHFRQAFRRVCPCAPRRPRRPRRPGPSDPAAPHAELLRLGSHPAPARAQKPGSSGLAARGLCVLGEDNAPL

In the case of `c1ccc(C[P+](c2ccccc2)(c2ccccc2)c2ccccc2)cc1`, the Potency entry in experiment [1], in experiment [2], in experiment [3], in [6], in experiment [7] and in [8] was “inactive” each time. Further, the Potency result in experiment [9], in [10], in [12], in [13], in [14] and in experiment [15] was “inactive” throughout. The result in experiment [4] and in experiment [5] was inactive. Moreover, the Potency in experiment [11] was 4720 nM (active).

Take `CC(=O)Nc1ccccc1C`: the Potency entry in experiment [1], in experiment [2], in experiment [3], in experiment [6], in [7] and in [16] was “inactive” throughout. The Potency result in experiment [17], in [9], in experiment [10], in [11], in experiment [18] and in experiment [19] was “inactive” throughout. For the same molecule, the Potency result in [20], in experiment [12], in [13], in experiment [14] and in experiment [15] was “inactive” each time. Also, the result in experiment [4] and in [5] was inactive.

Turning to `Cc1cccc(C(C)(C)C)c1O`, the Potency result in experiment [1], in experiment [2], in experiment [3], in experiment [6], in [7] and in experiment [8] was “inactive” in each case. The Potency entry in [17], in experiment [18], in [19], in experiment [20], in [12] and in [13] was “inactive” throughout. In experiment [15], the Potency result was “inactive”. The outcome in experiment [4] and in experiment [5] was inactive.

Turning to `C=CC(=O)OCCCCCCCCCC`, the Potency result in experiment [1], in experiment [2], in experiment [3], in experiment [6], in experiment [7] and in experiment [8] was “inactive” in each case. Moreover, the Potency result in experiment [17], in experiment [10], in [11], in [19], in experiment [20] and in experiment [12] was “inactive” in each case. Also, the Potency result in experiment [13], in experiment [14] and in [15] was “inactive” in each case. Also, the result in [4] and in experiment [5] was inactive.

As for `OCCSc1ccccc1`, the Potency entry in experiment [1], in experiment [2], in experiment [3], in experiment [6], in experiment [7] and in experiment [16] was “inactive” in each case. The Potency result in experiment [8], in [9], in [10], in experiment [11], in [18] and in experiment [19] was “inactive” throughout. The Potency result in [12], in [13], in experiment [14] and in experiment [15] was “inactive” in each case. The outcome in experiment [4] and in experiment [5] was inactive.

On to `COc1cc(C)ccc1C(C)C`, for which the Potency result in experiment [1], in experiment [2], in [3], in [6], in experiment [7] and in experiment [8] was “inactive” each time. The Potency entry in [17], in experiment [10], in experiment [11], in experiment [18], in experiment [19] and in [20] was “inactive” in each case. The Potency entry in [12], in [13], in experiment [14] and in [15] was “inactive” each time. In addition, the outcome in [4] and in experiment [5] was inactive.

As for `COc1c(C)c2c(c(O)c1C/C=C(\C)CCC(=O)O)C(=O)OC2`, the Potency entry in experiment [1], in [2], in experiment [3], in experiment [6], in experiment [7] and in [16] was “inactive” throughout. In addition, the Potency result in [12], in experiment [13], in [14] and in [15] was “inactive” throughout. The outcome in experiment [4] and in [5] was inactive.

Consider `CN1CCC(=C2c3ccccc3CCc3sccc32)CC1`, for which the Potency entry in experiment [1], in experiment [2], in experiment [3], in experiment [6], in experiment [7] and in experiment [16] was “inactive” throughout. Further, the Potency entry in experiment [17], in [18], in [19] and in experiment [14] was “inactive” in each case. In addition, the outcome in experiment [4] and in [5] was inactive. The values for the Potency in [9], in experiment [11] and in experiment [15] were 11.6 nM (active), 14.5 nM (active) and 11900 nM (active), respectively.
